In PubChem BioAssay (NCATS):
Inconclusive results are not listed. Calls of active or inactive are those of the source. Calls come from the whole dose curve; as a rule, active = well fitted inhibition curve with a large enough effect; inconclusive = small, poorly fitted or top-dose-only effect; inactive = flat fitted curve, though single readings scatter.

target: Calcium and integrin-binding protein 1 (Homo sapiens) (UniProt Q99828); assay: Primary qHTS for Identification of Calcium Integrin Binding Protein 1 (CIB1) Competitor (AID 1508620); conditions: CIB1-GST / FITC-alphaIIb peptide fluorescence polarization; series mostly up to 114 µM; activity change, negative = inhibition: at the top concentration;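 note: GST tagged CIB1 binding a fluorescein labelled alphaIIb integrin peptide tracer; top concentration of the series differs between compounds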
How it was run: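 Fluorescence polarization competition: CIB1-GST (1 uM final) preincubated with compound 15 min at room temperature, then FITC-labeled alphaIIb peptide (100 nM final) added for another 15 min. Polarization read at Ex 480/Em 540.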
% is set by controls: 0 for no effect and ±100 for the full control effect.

Calcium and integrin-binding protein 1 (Homo sapiens), sequence (Q99828 whole entry, looked up): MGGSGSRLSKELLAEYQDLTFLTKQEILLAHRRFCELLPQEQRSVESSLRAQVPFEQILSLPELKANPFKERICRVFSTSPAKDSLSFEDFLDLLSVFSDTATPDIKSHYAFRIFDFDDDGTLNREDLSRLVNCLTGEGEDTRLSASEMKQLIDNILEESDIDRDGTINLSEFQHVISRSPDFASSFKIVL

Q: With `COc1ccc(CN2C(=O)c3ccccc3NC2c2ccc(OC)c(COc3c(C)cc(NC(C)=O)cc3C)c2)cc1` (stereo not given) as the compound, how does the “activity change, negative = inhibition” value read?
A: 2.21% (inactive)

Q: How did the “activity change, negative = inhibition” value turn out when `O=S(=O)(NCC1CCC(NS(=O)(=O)c2c(F)cccc2F)CC1)c1ccc2c(c1)OCCO2` (stereo not given) was run?
A: 7.67% (inactive)

Q: `O=C1Nc2ccccc2C12CC2c1cc(Cl)c(O)c(Cl)c1` (stereo not given) was tested. Which Potency did it give?
A: inactive

Q: With `CCc1nn2c(=O)cc(NC3CNC3)nc2s1` as the compound, how does the “activity change, negative = inhibition” value read?
A: 0.892% (inactive)

Q: With `O=C(OCC#CCSc1nnc(-c2cccc3ccccc23)o1)c1cccc2[nH]ccc12` as the compound, how does the “activity change, negative = inhibition” value read?
A: 6.54% (inactive)

Q: How did the “activity change, negative = inhibition” value turn out when `COc1cc(OC)cc(C2=Nn3c(nnc3-c3ccccc3O)SC2)c1` was run?
A: -5.14% (inactive)

Q: With `c1nc(NCCc2cnc[nH]2)c2cc(-c3ccoc3)ccc2n1` as the compound, how does the “activity change, negative = inhibition” value read?
A: 8.29% (inactive)

Q: Which “activity change, negative = inhibition” value does the source give for `O=C1Nc2ccc(Cl)cc2/C1=C\c1cc(Cl)c(O)c(Cl)c1` here?
A: 33.1% (inactive)

Q: With `O=S1(=O)N=C(N2CCOCC2)c2ccccc21` as the compound, how does the “activity change, negative = inhibition” value read?
A: 0.0775% (inactive)

Q: `O=[S+]([O-])(c1ccc2c(c1)OCCO2)N1CCN([S+](=O)([O-])c2ccccc2Br)CC1` was tested. Which “activity change, negative = inhibition” value did it give?
A: -1.82% (inactive)

Q: With `COc1cccc(CNc2ccc(S(=O)(=O)Nc3ccc(C)nc3)cc2)c1O` as the compound, how does the “activity change, negative = inhibition” value read?
A: -7.1% (inactive)

Q: How did the “activity change, negative = inhibition” value turn out when `O=S(=O)(c1cccc(Br)c1)N1CCN(S(=O)(=O)c2ccc3c(c2)OCCO3)CC1` was run?
A: 0.419% (inactive)

Q: `CN(c1cccc2cccnc12)S(=O)(=O)c1ccccc1` was tested. Which “activity change, negative = inhibition” value did it give?
A: -2.08% (inactive)

Q: `Cc1cc(C)nc(NC(=S)N2CCN(S(=O)(=O)c3cccc(C(F)(F)F)c3)CC2)c1` was tested. Which “activity change, negative = inhibition” value did it give?
A: 1.65% (inactive)

Q: For `O=C(O)c1ccc2c(c1)C(=O)N([C@H](Cc1ccc(F)cc1)C(=O)O)C2=O`, which “activity change, negative = inhibition” value is on record?
A: 1.64% (inactive)

Q: `COc1cccc(-c2ccc3ncnc(NCc4cccc(C)c4)c3c2)c1` was tested. Which “activity change, negative = inhibition” value did it give?
A: 4.84% (inactive)

Q: How did the “activity change, negative = inhibition” value turn out when `O=C(Nc1sc2c(c1-c1nc3ccccc3s1)CCNC2)C(F)F` was run?
A: 9.59% (inactive)

Q: With `O=S(=O)(c1c(F)cccc1F)C1CCN(S(=O)(=O)c2ccc3c(c2)OCCO3)CC1` as the compound, how does the “activity change, negative = inhibition” value read?
A: -0.565% (inactive)

Q: Which “activity change, negative = inhibition” value does the source give for `COc1ccc(C2Nc3ccccc3C(=O)N2C2CCCC2)cc1COc1ccc(NC(C)=O)cc1` (stereo not given) here?
A: 6.31% (inactive)

Q: For `Cc1cc(NS(=O)(=O)c2ccc(NC(=O)CCc3ccc(Cl)c(Cl)c3)cc2)no1`, which “activity change, negative = inhibition” value is on record?
A: -18.1% (inactive)

Q: `Cc1ccnc(NC(=S)N2CCN(c3ccc(F)cc3)CC2)c1` was tested. Which “activity change, negative = inhibition” value did it give?
A: -16% (inactive)

Q: With `O=C(c1ccccc1)N1CCN(c2nc(-c3cccs3)nc3ccccc23)CC1` as the compound, how does the “activity change, negative = inhibition” value read?
A: 3.74% (inactive)

Q: How did the “activity change, negative = inhibition” value turn out when `Cn1c2cc(Br)sc2c2cnn(Cc3c(F)cccc3Cl)c(=O)c21` was run?
A: 7.11% (inactive)

Q: `O=C(Nc1ccc(-c2nc3ccccc3[nH]2)cc1)c1ccc(Cl)c(Cl)c1` was tested. Which “activity change, negative = inhibition” value did it give?
A: 26.5% (inactive)

Q: With `FC(F)(F)c1ccccc1-c1nc(NCc2ccc(-c3cccnc3)cc2)c2ccccc2n1` as the compound, how does the “activity change, negative = inhibition” value read?
A: 2.75% (inactive)

Q: How did the “activity change, negative = inhibition” value turn out when `CC(C)(C)OC(=O)Nc1ncnc2c1C(c1ccccc1)c1c(ccc3ccccc13)O2` (stereo not given) was run?
A: 4.97% (inactive)

Q: `COc1cc(NC(=S)N2CCN(c3cccc(C(F)(F)F)c3)CC2)nc2ccccc12` was tested. Which “activity change, negative = inhibition” value did it give?
A: -7.81% (inactive)

Q: With `COc1cccc(-c2nnc3n2N=C(c2c(OC)cccc2OC)CS3)c1` as the compound, how does the “activity change, negative = inhibition” value read?
A: 3.49% (inactive)

Q: Which “activity change, negative = inhibition” value does the source give for `COC(=O)c1ccc(O)c2ncccc12` here?
A: -10.9% (inactive)

Q: With `NC(=O)C1CCN(c2nc(-c3ccccc3F)cs2)CC1` as the compound, how does the “activity change, negative = inhibition” value read?
A: -0.328% (inactive)

Q: Which “activity change, negative = inhibition” value does the source give for `CCCN(Cc1cccs1)c1ncnc2ccc(-c3ccc4c(c3)OCO4)cc12` here?
A: 9.67% (inactive)

Q: Which “activity change, negative = inhibition” value does the source give for `COc1ccc(-n2cnc3c(c2=N)C(c2cccc(OC)c2)c2c(ccc4ccccc24)O3)cc1` (stereo not given) here?
A: 5.41% (inactive)

Q: `COc1ccc(C2c3c(ncn(CCc4ccccc4)c3=N)Oc3ccc4ccccc4c32)cc1OC` (stereo not given) was tested. Which “activity change, negative = inhibition” value did it give?
A: 5.53% (inactive)

Q: `O=C(NCc1cccnc1)C1CCN(S(=O)(=O)c2cccs2)CC1` was tested. Which “activity change, negative = inhibition” value did it give?
A: 6.96% (inactive)

Q: For `O=C(NCCc1nc2ccccc2n1CCOc1ccc(C(F)(F)F)cc1)C1CCCCC1`, which “activity change, negative = inhibition” value is on record?
A: 6.86% (inactive)

Q: With `Cc1cc2c(s1)c1cnn(Cc3c(F)c(F)c(C)c(F)c3F)c(=O)c1n2C` as the compound, how does the “activity change, negative = inhibition” value read?
A: 7.83% (inactive)

Q: Which “activity change, negative = inhibition” value does the source give for `CC(C)(C)c1cccc(-n2cnc3cc(C(=O)N4CCCCC4)ccc32)c1` here?
A: 0.3% (inactive)

Q: Which “activity change, negative = inhibition” value does the source give for `CCOC(=O)c1nn(-c2ccccc2)c(=O)c2c(N)sc(C)c12` here?
A: -9.43% (inactive)

Q: `Cc1cc(C)nc(NC(=S)N2CCN(c3ccc(NS(C)(=O)=O)nn3)CC2)c1` was tested. Which “activity change, negative = inhibition” value did it give?
A: -7.36% (inactive)

Q: With `COc1cc(O)c(C(CC(=O)N2CCC(Cc3ccccc3)CC2)c2ccc(OC)c(OC)c2)c(OC)c1` (stereo not given) as the compound, how does the “activity change, negative = inhibition” value read?
A: 4.43% [at 228 µM] (inactive)
